Screening data as filed in PubChem.
KDM5B inh – inhibitors of human KDM5B histone demethylase. Q9UGL1. KDM5B demethylase, FDH-coupled NADH fluorescence (FDH is formaldehyde dehydrogenase). Potency, µM (series often up to 57.7 µM), hits mostly inhibitors. 220,000 compounds, 2.6% hits. AID 1347165; active = well fitted inhibition curve with a large enough effect; also: nearly all actives have a fitted effect of over 70% in size
Target sequence (Q9UGL1 whole entry, looked up): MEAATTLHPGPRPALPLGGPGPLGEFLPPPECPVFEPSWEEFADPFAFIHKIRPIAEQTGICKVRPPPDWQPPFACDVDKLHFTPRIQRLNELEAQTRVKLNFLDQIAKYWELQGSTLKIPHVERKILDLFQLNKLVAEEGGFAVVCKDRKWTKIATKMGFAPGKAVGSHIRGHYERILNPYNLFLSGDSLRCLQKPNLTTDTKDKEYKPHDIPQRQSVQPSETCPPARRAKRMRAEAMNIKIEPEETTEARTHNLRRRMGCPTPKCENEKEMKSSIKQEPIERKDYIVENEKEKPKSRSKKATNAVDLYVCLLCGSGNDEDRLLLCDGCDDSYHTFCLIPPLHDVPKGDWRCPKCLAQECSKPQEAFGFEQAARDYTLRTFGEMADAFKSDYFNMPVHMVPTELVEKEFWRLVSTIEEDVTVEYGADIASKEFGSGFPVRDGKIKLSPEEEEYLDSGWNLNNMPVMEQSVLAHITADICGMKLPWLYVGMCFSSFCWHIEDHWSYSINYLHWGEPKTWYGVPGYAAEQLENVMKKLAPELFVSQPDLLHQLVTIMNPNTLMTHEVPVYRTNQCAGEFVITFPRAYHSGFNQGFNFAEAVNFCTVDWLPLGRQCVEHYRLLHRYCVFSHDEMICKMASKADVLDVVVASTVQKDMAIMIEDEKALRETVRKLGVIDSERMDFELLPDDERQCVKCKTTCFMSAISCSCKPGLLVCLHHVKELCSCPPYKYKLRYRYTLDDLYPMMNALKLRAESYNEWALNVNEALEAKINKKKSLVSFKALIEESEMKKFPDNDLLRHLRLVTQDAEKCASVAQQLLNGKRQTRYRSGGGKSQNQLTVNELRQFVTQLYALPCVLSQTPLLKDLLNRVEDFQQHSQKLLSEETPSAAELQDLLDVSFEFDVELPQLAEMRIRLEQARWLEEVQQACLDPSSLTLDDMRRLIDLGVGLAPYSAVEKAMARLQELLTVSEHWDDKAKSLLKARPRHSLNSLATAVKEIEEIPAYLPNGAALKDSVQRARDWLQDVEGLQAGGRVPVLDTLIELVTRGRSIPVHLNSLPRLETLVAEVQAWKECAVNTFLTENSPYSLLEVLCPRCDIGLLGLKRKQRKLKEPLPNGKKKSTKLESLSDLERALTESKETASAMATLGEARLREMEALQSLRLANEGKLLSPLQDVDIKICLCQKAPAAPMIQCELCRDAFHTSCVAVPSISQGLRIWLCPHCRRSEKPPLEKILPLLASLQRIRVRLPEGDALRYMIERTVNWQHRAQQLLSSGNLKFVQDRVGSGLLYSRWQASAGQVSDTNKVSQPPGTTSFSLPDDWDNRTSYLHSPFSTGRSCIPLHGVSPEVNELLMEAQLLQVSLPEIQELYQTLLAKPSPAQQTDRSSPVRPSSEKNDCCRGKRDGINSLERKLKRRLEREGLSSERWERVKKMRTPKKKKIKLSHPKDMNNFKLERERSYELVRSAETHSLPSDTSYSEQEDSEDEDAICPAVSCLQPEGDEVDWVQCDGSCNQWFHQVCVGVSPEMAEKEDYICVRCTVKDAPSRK
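Here, H3K4me3 peptide (12.5 µM in substrate mix) is demethylated by KDM5BΔAP, 200 nM final, after 10 min compound exposure. Formaldehyde product is coupled through FDH (0.25 U/mL in mix) to NADH fluorescence; 30-min ΔRFU feeds dose-response curves.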
A number is an active result; i = inactive. This is one part of a sample in which hits are shown more often than they occur.

SMILES	KDM5B inh
CN1C(=O)c2cccn2CC1CNC(=O)c1ccccc1F (configuration not stated)	i
O=C(NCc1cccnc1)c1ccccc1Nc1ccccc1	i
Cc1nn2c(c1-c1ccccc1N1CCCC1)N(C(=O)COc1ccccc1)CCC2	20µM
FC(F)(F)C(Oc1nc(N2CCOCC2)nc(N2CCOCC2)n1)C(F)(F)F	i
CCN1CCC(NC(=O)Cc2cc(Cl)c3c(c2)OCCCO3)CC1	i
COCc1nc2nccc(-c3cc(OC)c(OC)c(OC)c3)n2n1	i
O=C(c1cnc2ccccn2c1=O)N1CC(=O)N(C2CCCCC2)CC(OCc2ccccc2)C1 (configuration not stated)	31.6µM
CNC(=O)[C@@H]1CN(C(=O)c2sccc2C)C[C@H]1c1nc(COC)no1	i
COc1ccc2c(C)c(-c3nc(C4CCOC4)no3)oc2c1 (configuration not stated)	32µM
COc1ccc(NC(=O)Cn2cccc2-c2nc(-c3ccccc3)no2)cc1	i
OC1CCN(Cc2csc(-c3ccccc3)n2)CC1	i
CCCn1nccc1C(=O)NCc1cccnc1-n1cnc2ccccc21	i
COc1ccc(Cl)cc1C(=O)N1CCC2(CC1)NC(=O)N(c1cccc(F)c1)N2	i
Fc1ccc(Cc2nc3nccc(-c4ccsc4)n3n2)cc1	25.1µM
O=C(CC1CC2CCC1C2)Nc1ccc(Cl)c(C(F)(F)F)c1 (configuration not stated)	i
COc1cc(CNc2nc(-c3c(C)noc3C)cc3cc(CN(C)C)oc23)cc(OC)c1	i
Cc1ccc(-c2nn(CCC#N)c(=O)c3ccccc23)cc1	i
COCCNC(=O)CCc1cc2cc(OC)ccc2[nH]c1=O	32µM
COc1cc(/C=C(/C#N)c2ccccn2)ccc1OCc1cccc(C(F)(F)F)c1	i
CCOc1ccc(C(=O)Nc2cccc3ccc(C)nc23)cc1	i
Cc1ccc(Cn2c(C3CCN(C(=O)c4c(F)cccc4F)CC3)n[nH]c2=O)cc1	i
O=C1NCCCCCN(C(=O)c2cccs2)[C@H]2CCCC[C@@H]12	i
C=CCOC(=O)c1c(C)[nH]c(C(=O)OCC)c1C	i
O=C1N(Cc2ccc(F)cc2)C[C@H]2CN(CC3CC3)CCN12	i
CCCCCOc1ccc(/C=C(/C#N)c2nc3ccccc3[nH]2)cc1OC	i
SMILES	KDM5B inh
Fc1ccc(-c2cc3c(cn2)CN(Cc2ccncc2)CCN3)cc1Cl	35µM
O=C(NC1CC1)C1CCCN1S(=O)(=O)c1ccc(Br)s1 (configuration not stated)	i
CCCCc1ccc(C#Cc2ccc(OCC)cc2)cc1	i
COc1ccc(C[C@@H]2NC(=O)[C@H]3CN(C(=O)c4ccc(N(C)C)cc4)CCN3C2=O)cc1	i
O=C(Cc1c[nH]c2ncc(-c3cccnc3)cc12)NC1CC1	i
COc1ccc(-c2cc(N3CCCC(NC(=O)c4ccccc4F)C3)n[nH]2)cc1 (configuration not stated)	i
CC1(NC(=O)C2CC2)CN(c2ccc(Oc3ccccc3)cc2)C1	i
COc1ccc(Nc2nc(-c3ccc(CN(C)C(C)=O)cc3)cs2)cc1	i
Cc1oc(-c2ccccc2)nc1C(=O)NC(C)CN1CCOCC1 (configuration not stated)	i
Nc1nnnn1NCc1ccccc1OCc1ccc(F)cc1	i
Cc1noc2ncnc(Nc3ccc(F)cc3)c12	i
CCN1C(=O)c2ccccc2S(=O)c2ccc(C(=O)NCc3cccnc3)cc21 (configuration not stated)	i
CSc1nnc(NC(=O)c2cc(=O)c3ccccc3o2)s1	i
O=C(NCC1Cn2cccc2CN1Cc1ccccc1)c1ccoc1 (configuration not stated)	28µM
CC(C)CC(NC(=O)c1ccc(C(C)C)cc1)C(=O)O (configuration not stated)	i
Cn1nc(OC(C)(C)C(=O)NCCc2ccccc2)c2cc(CN3CCCC3)ccc21	40µM
O=C1CCN(C(=O)Cc2cccc(F)c2)CCOCCN1	i
COc1ccc(CNC(=O)CSc2nc3ccc(NC(=O)c4ccccc4C)cc3s2)cc1	i
Cc1ccccc1NC(=O)Cn1c(N2CCCCC2)nc(C)c(C)c1=O	i
COc1ccc(-c2cc(-c3ccc(CO)cc3)cn3cncc23)cc1	4µM
CCCn1c(NC(=O)c2nn(C)c(=O)c3ccccc23)nc2ccccc21	i
COc1ccc(C(=O)N[C@@H]2CN(Cc3ccccc3)C[C@H]2CO)cn1	i
C#CCNC(=O)c1nc(C(C)(C)C)c2cnccn12	50µM
CCC1CCc2sc(C(=O)NCc3csc(-c4ccccc4)n3)cc2C1 (configuration not stated)	i
O=C(CC1CCCC1)NCCc1noc(-c2cccnc2)n1	i
SMILES	KDM5B inh
Cc1ccccc1NC(=O)CCc1ccnc(N2CCCC2)c1	28.2µM
CCC(CC)N(CC)C(=O)CC1COc2ccc(C(=O)N(C)C)cc2N1C (configuration not stated)	i
Cn1nccc1C(=O)N1CC(=O)N(C2CCCCC2)CC(OCc2ccccc2)C1 (configuration not stated)	i
Cc1nc(-c2ccccc2)sc1C(=O)NC1CCC(C(F)(F)F)CC1 (configuration not stated)	i
O=C(O)c1cc(C2CC2)nc2c1cnn2-c1ccc(F)cc1	i
COc1ccc(NC(=O)c2c(C)oc3ccn(Cc4cccc(F)c4)c(=O)c23)cc1F	i
CC1=C(C(=O)OC(C)C(C)(C)C)C(c2ccc(Cl)cc2)NC(=O)N1 (configuration not stated)	i
O=C1CCC2(CCN(c3nc4ccccc4s3)CC2)CN1Cc1cccnc1	i
Cc1nc2c(c(-c3ccc(O)cc3)n1)CN(CC1CC1)CC2	i
CNC(=O)CCC[C@@H]1[C@H]2CCCN3CCC[C@@H](CN1C(=O)NCc1ccc(C)cc1)[C@@H]23	i
COC[C@@H]1CN(C(=O)c2ccc(C#N)cc2)C[C@H]1c1nc(C2CC2)no1	i
CCn1cc(-c2nc3c([nH]2)CC(C)(C)CNC3=O)cn1	i
COc1cc(-c2nc(-c3nonc3N)no2)cc(OC)c1OC	i
CCCNC(=O)N1CCc2c(sc3ncnc(N4CCN(C)CC4)c23)C1	28µM
CN(C)C(=O)c1ccc2cc[nH]c2n1	126µM
O=C(O)c1ccc(CNC(=O)c2ccc3c(c2)OCCO3)cc1	i
CCS(=O)CCSc1nc(-c2ccccc2)cc(-c2ccccc2)c1C#N (configuration not stated)	i
CCOc1ccc(C2=Nn3c(nnc3-c3cccc(C)c3)SC2)cc1	i
COc1cc(OC)cc(C(=O)Nc2ccccc2C(=O)NCc2cccnc2)c1	i
